Measurements as given in PubChem BioAssay (EPA / NIEHS).
Records with an inconclusive call do not appear. The source made the active and inactive calls. How the source made its calls: active means hit-call score of the fitted dose curve at least 0.9, where 1 is the maximum; inconclusive means response in the unintended direction; inactive means score below 0.9.

What was measured:
[1] = target: human Matrix Metalloproteinase-2 (MMP2), MMP2 (gene 4313) (UniProt P08253); assay: NVS_ENZ_hMMP2: NovaScreen (NVS) Enzymatic Assay for human Matrix Metalloproteinase-2 (MMP2) (AID 2283184)
human Matrix Metalloproteinase-2 (MMP2), MMP2 (gene 4313), sequence (P08253 whole entry, looked up): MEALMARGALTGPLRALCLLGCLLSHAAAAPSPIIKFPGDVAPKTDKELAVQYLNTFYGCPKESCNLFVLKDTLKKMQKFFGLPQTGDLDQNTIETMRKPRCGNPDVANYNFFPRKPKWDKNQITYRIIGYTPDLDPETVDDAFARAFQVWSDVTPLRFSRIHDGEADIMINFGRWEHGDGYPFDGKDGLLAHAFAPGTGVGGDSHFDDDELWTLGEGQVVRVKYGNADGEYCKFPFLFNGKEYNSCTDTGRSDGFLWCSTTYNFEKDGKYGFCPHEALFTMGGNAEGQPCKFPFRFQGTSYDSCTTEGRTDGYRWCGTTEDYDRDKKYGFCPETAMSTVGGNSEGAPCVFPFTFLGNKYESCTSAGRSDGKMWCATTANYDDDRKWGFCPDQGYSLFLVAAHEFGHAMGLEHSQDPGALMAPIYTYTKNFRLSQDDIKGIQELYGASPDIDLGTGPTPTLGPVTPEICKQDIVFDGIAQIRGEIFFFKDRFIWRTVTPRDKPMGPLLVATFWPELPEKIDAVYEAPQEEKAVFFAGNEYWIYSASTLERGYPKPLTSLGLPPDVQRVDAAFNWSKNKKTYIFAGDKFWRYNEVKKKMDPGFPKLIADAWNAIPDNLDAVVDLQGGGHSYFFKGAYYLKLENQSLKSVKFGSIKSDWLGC
In short: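 Cell-free recombinant MMP2 activity with a fluorescent substrate, read 1 h after dosing. Primary screen in duplicate at 25 uM; actives then run in concentration series; loss of signal fitted versus DMSO.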

[2] = target: human Matrix Metalloproteinase-3 (MMP3), MMP3 (gene 4314) (UniProt P08254); assay: NVS_ENZ_hMMP3: NovaScreen (NVS) Enzymatic Assay for human Matrix Metalloproteinase-3 (MMP3) (AID 2283185)
human Matrix Metalloproteinase-3 (MMP3), MMP3 (gene 4314), sequence (P08254 whole entry, looked up): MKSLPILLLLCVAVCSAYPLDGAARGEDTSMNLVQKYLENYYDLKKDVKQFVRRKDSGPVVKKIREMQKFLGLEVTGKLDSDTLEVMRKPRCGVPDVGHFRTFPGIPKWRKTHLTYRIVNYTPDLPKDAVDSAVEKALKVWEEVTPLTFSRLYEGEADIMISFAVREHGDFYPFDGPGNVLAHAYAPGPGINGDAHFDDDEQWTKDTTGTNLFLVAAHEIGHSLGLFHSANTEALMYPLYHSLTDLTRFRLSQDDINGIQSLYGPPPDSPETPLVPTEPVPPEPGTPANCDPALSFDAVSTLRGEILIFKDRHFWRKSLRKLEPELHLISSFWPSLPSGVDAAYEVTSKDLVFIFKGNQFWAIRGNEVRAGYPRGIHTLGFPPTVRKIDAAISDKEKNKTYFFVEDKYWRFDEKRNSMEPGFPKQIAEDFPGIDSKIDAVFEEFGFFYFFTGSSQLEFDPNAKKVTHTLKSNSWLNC
In short: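 Cell-free recombinant human MMP3 activity, fluorescence intensity read 1 h after dosing. Primary screen duplicate at 25 uM, actives retested in concentration series; loss of signal vs DMSO baseline.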

[3] = target: human Matrix Metalloproteinase-9 (MMP9), MMP9 (gene 4318) (UniProt P14780); assay: NVS_ENZ_hMMP9: NovaScreen (NVS) Enzymatic Assay for human Matrix Metalloproteinase-9 (MMP9) (AID 2283190);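 further: cell-free recombinant MMP9 protease activity read by fluorescent substrate signal; active means inhibition seen as loss of fluorescence signal versus DMSO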
human Matrix Metalloproteinase-9 (MMP9), MMP9 (gene 4318), sequence (P14780 whole entry, looked up): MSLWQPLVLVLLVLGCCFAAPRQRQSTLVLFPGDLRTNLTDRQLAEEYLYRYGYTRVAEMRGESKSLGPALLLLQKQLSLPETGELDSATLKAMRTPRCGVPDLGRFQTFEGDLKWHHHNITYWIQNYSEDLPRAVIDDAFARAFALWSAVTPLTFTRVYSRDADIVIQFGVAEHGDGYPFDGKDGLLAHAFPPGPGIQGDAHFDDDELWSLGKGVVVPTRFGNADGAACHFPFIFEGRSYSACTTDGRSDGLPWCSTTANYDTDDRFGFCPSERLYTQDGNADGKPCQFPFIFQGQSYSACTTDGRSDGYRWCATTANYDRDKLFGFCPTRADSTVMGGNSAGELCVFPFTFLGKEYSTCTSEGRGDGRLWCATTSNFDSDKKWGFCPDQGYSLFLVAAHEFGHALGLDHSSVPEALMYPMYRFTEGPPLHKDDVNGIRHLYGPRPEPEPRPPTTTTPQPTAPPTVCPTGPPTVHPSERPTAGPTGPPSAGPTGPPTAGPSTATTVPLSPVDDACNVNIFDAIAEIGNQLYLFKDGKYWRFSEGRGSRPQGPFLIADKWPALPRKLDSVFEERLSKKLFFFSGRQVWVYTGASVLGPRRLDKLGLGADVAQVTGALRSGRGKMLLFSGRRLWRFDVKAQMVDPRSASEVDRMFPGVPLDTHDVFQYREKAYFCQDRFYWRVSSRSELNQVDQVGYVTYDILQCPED
In short: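 Cell-free fluorescence-intensity enzyme activity assay using extracted protein, read 1 h after dosing. Loss of signal versus DMSO baseline indicates inhibition; primary screen in duplicate at 25 uM, actives followed up in concentration series.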

[4] = target: human Protein Phosphatase, Mg2+/Mn2+ Dependent 1A (PPM1A), PPM1A (gene 5494) (UniProt P35813); assay: NVS_ENZ_hPPM1A: NovaScreen (NVS) Enzymatic Assay for human Protein Phosphatase, Mg2+/Mn2+ Dependent 1A (PPM1A) (AID 2283198)
human Protein Phosphatase, Mg2+/Mn2+ Dependent 1A (PPM1A), PPM1A (gene 5494), sequence (P35813 whole entry, looked up): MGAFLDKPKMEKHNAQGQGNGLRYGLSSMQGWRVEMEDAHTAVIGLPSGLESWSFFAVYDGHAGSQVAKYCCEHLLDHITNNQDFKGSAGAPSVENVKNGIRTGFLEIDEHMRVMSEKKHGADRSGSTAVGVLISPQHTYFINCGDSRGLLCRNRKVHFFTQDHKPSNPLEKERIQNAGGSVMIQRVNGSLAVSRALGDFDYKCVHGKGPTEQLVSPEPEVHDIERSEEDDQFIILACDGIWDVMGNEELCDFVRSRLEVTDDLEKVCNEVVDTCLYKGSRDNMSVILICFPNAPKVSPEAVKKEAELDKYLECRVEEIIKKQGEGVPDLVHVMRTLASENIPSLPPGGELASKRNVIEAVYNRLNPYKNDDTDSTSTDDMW
In short: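 Cell-free recombinant PPM1A phosphatase assay with fluorescent substrate, read 1 h after dosing by electrophoretic mobility shift. Chemicals screened in duplicate at 25 uM, then in concentration-response up to 50 uM; loss of activity versus DMSO.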

[5] = target: human Phosphodiesterase 4A1 (PDE4A1), PDE4A (gene 5141) (UniProt P27815); assay: NVS_ENZ_hPDE4A1: NovaScreen (NVS) Enzymatic Assay for human Phosphodiesterase 4A1 (PDE4A1) (AID 2283191)
human Phosphodiesterase 4A1 (PDE4A1), PDE4A (gene 5141), sequence (P27815 whole entry, looked up): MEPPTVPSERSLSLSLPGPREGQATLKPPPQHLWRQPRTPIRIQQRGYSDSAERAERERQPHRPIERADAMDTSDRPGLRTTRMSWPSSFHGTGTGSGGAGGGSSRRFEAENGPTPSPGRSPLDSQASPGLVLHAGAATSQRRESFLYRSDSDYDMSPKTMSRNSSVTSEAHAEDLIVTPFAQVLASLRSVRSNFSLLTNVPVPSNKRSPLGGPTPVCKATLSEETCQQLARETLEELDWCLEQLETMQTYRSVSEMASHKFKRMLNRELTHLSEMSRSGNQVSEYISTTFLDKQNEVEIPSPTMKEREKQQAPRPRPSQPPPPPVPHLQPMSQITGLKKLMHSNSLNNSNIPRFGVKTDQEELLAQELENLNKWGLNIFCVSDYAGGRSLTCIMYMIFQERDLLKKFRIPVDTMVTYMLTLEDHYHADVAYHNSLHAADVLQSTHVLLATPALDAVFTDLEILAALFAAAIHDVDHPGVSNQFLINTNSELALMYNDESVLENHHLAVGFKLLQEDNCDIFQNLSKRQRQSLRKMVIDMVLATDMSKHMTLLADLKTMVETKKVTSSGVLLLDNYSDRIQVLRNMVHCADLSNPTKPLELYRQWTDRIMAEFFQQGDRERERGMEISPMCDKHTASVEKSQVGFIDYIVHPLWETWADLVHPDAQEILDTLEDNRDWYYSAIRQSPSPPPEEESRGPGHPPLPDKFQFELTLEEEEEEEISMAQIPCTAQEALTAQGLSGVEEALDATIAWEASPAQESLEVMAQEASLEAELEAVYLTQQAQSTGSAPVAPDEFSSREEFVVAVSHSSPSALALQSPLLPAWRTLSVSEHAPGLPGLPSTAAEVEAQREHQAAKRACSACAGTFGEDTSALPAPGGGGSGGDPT
In short: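 Cell-free recombinant human PDE4A1 with fluorescent substrate; product separated by electrophoretic mobility shift, 1 h. Screened at 25 uM, then up to 50 uM in concentration-response; loss of signal fitted against DMSO.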

[6] = target: human Phosphodiesterase 5 (PDE5), PDE5A (gene 8654) (UniProt O76074); assay: NVS_ENZ_hPDE5: NovaScreen (NVS) Enzymatic Assay for human Phosphodiesterase 5 (PDE5) (AID 2283194)
In short: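 Recombinant human PDE5 with specific substrate, read 1 h after dosing by fluorescence with electrophoretic mobility-shift separation of substrate and product. Initial single-concentration duplicate screen at 25 uM, actives followed in concentration series; loss of activity versus DMSO.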

[7] = target: human MAP Kinase-Activated Protein Kinase 2 (MAPKAPK2), MAPKAPK2 (gene 9261) (UniProt P49137); assay: NVS_ENZ_hMAPKAPK2: NovaScreen (NVS) Enzymatic Assay for human MAP Kinase-Activated Protein Kinase 2 (MAPKAPK2) (AID 2283178)
human MAP Kinase-Activated Protein Kinase 2 (MAPKAPK2), MAPKAPK2 (gene 9261), sequence (P49137 whole entry, looked up): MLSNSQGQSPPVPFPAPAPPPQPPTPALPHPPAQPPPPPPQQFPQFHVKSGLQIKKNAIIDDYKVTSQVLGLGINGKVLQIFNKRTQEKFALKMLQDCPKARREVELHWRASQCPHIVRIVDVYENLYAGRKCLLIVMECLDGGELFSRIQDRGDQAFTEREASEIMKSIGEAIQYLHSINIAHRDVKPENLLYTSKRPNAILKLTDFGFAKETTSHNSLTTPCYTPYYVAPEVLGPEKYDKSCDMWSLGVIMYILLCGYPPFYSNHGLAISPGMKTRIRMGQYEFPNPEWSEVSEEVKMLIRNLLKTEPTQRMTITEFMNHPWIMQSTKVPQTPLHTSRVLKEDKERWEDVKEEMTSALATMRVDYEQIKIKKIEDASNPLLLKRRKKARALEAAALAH
In short: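 Cell-free recombinant human MAPKAPK2 activity measured by fluorescence with electrophoretic mobility shift separation of substrate and product, 1 hr after dosing. Loss of signal versus DMSO; primary screen at 25 uM, concentration-response up to 50 uM.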

[8] = target: human Phosphodiesterase 10 (PDE10), PDE10A (gene 10846) (UniProt Q9Y233); assay: NVS_ENZ_hPDE10: NovaScreen (NVS) Enzymatic Assay for human Phosphodiesterase 10 (PDE10) (AID 2283195)
In short: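 Fluorescence/mobility-shift readout of PDE10A enzyme activity, taken 1 h post-dosing. Primary screen in duplicate at 25 uM; actives (e.g. ≥30% inhibition) retested as singleton concentration-response, top concentration 50 uM.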

[9] = target: Serine/threonine-protein phosphatase PP1-alpha catalytic subunit (Homo sapiens) (UniProt P62136); assay: NVS_ENZ_hPPP1CA: NovaScreen (NVS) Enzymatic Assay for human Protein Phosphatase 1 Aatalytic subunit Alpha (PPP1CA) (AID 2283200)
Serine/threonine-protein phosphatase PP1-alpha catalytic subunit (Homo sapiens), sequence (P62136 whole entry, looked up): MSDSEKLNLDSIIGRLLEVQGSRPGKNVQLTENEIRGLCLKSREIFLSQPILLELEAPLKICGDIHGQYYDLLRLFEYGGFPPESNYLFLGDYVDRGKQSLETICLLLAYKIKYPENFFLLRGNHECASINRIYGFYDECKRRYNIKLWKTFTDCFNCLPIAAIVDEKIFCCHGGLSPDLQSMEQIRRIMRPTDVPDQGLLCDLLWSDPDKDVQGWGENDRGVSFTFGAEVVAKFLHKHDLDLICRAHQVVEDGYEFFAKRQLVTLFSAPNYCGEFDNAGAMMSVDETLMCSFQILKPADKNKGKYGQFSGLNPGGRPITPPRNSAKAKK
In short: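 Recombinant enzyme activity read by fluorescence with electrophoretic mobility shift separating substrate from product, 1.33 h after dosing; loss of signal vs DMSO baseline. Primary screen in duplicate at 25 uM; actives retested in concentration-response up to 50 uM.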

[10] = target: Tyrosine-protein phosphatase non-receptor type 11 (Homo sapiens) (UniProt Q06124); assay: NVS_ENZ_hPTPN11: NovaScreen (NVS) Enzymatic Assay for human Protein Tyrosine Phosphatase Non-receptor Type 11 (PTPN11) (AID 2283202)
In short: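 Recombinant human PTPN11 activity on a fluorescent substrate, with substrate/product separated by electrophoretic mobility shift; read 0.5 h after dosing, loss of signal vs DMSO. Duplicate 25 uM screen, then concentration-response up to 50 uM.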

[11] = target: Tyrosine-protein phosphatase non-receptor type 14 (Homo sapiens) (UniProt Q15678); assay: NVS_ENZ_hPTPN14: NovaScreen (NVS) Enzymatic Assay for human Protein Tyrosine Phosphatase Non-receptor Type 14 (PTPN14) (AID 2283206)
Tyrosine-protein phosphatase non-receptor type 14 (Homo sapiens), sequence (Q15678 whole entry, looked up): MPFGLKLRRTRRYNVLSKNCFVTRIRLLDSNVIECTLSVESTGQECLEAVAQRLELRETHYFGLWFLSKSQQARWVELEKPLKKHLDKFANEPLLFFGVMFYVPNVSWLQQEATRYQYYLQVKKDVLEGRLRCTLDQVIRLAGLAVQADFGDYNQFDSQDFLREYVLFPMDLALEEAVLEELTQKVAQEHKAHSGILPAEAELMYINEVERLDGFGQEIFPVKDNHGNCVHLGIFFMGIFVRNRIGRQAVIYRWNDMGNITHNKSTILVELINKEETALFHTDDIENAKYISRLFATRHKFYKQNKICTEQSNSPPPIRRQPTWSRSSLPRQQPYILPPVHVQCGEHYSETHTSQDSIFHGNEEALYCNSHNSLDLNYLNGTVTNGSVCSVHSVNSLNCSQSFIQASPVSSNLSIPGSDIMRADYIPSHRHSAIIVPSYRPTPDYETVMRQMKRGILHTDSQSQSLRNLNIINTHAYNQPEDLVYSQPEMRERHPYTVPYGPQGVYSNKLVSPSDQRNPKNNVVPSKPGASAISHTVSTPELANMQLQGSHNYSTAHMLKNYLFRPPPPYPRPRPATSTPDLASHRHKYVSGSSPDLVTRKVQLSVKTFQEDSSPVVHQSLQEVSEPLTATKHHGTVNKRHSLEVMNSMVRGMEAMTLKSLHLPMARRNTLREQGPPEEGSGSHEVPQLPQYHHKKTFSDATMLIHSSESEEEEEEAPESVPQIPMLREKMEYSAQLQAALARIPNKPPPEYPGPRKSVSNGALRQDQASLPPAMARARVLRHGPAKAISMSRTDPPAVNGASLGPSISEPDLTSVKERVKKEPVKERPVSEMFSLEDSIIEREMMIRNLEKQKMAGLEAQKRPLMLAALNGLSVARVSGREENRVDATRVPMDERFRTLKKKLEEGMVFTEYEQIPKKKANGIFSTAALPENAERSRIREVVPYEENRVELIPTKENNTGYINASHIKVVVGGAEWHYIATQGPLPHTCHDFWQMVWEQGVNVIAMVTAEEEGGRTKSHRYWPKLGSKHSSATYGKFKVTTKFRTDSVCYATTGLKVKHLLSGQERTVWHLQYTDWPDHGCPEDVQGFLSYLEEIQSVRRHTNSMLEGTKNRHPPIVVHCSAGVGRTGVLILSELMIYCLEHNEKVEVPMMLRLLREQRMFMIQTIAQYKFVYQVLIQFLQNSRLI
In short: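 Cell-free recombinant human PTPN14 with fluorescent substrate, read 0.5 h after dosing by fluorescence and electrophoretic mobility shift separating substrate from product. Primary screen at 25 uM in duplicate; hits run to 50 uM maximum; loss of signal versus DMSO.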

[12] = target: human Protein Tyrosine Phosphatase Non-receptor Type 4 (PTPN4), PTPN4 (gene 5775) (UniProt P29074); assay: NVS_ENZ_hPTPN4: NovaScreen (NVS) Enzymatic Assay for human Protein Tyrosine Phosphatase Non-receptor Type 4 (PTPN4) (AID 2283208)
In short: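 Cell-free assay of PTPN4 expressed in Sf9 cells, using a fluorescent substrate with product separated by mobility shift; read 1.33 h after dosing. Single-point screen at 25 uM, then concentration-response up to 50 uM. Loss of signal relative to DMSO.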

[13] = target: Tyrosine-protein phosphatase non-receptor type 13 (Homo sapiens) (UniProt Q12923); assay: NVS_ENZ_hPTPN13: NovaScreen (NVS) Enzymatic Assay for human Protein Tyrosine Phosphatase Non-receptor Type 13 (PTPN13) (AID 2283205)
In short: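 Cell-free assay of recombinant human PTPN13 with a fluorescent substrate, product separated by electrophoretic mobility shift and read 0.5 h after dosing. Primary screen at 25 uM in duplicate, then concentration-response up to 50 uM. Loss of signal fitted against DMSO.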

[14] = target: human Matrix Metalloproteinase-7 (MMP7), MMP7 (gene 4316) (UniProt P09237); assay: NVS_ENZ_hMMP7: NovaScreen (NVS) Enzymatic Assay for human Matrix Metalloproteinase-7 (MMP7) (AID 2283183)
In short: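 Cell-free fluorescence enzymatic assay read 1 h after compound addition, activity loss analyzed against DMSO. Primary duplicate testing at 25 uM; compounds meeting threshold rerun in singleton concentration-response up to 50 uM.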

[15] = target: human Mitogen- and Stress-activated Protein Kinase-1 (Msk1), RPS6KA5 (gene 9252) (UniProt O75582); assay: NVS_ENZ_hMsk1: NovaScreen (NVS) Enzymatic Assay for human Mitogen- and Stress-activated Protein Kinase-1 (Msk1) (AID 2283187)
In short: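 Recombinant kinase with fluorescent substrate; product separated by electrophoretic mobility shift, read 1 h after dosing. Screened in duplicate at 25 uM; hits (e.g. ≥30% inhibition) tested in concentration–response up to 50 uM. DMSO baseline.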

[16] = target: human Phosphoinositide 3-kinase alpha (PI3Ka), PIK3CA (gene 5290) (UniProt P42336); assay: NVS_ENZ_hPI3Ka: NovaScreen (NVS) Enzymatic Assay for human Phosphoinositide 3-kinase alpha (PI3Ka) (AID 2283196)
In short: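 Enzyme activity as fluorescence after mobility-shift separation of substrate and product, 1 h reaction, recombinant human PI3Kα; concentration-response to 50 uM max for chemicals passing a 25 uM duplicate screen.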

[17] = target: human Protein Tyrosine Phosphatase Non-receptor Type 1 (PTPN1), PTPN1 (gene 5770) (UniProt P18031); assay: NVS_ENZ_hPTPN1: NovaScreen (NVS) Enzymatic Assay for human Protein Tyrosine Phosphatase Non-receptor Type 1 (PTPN1) (AID 2283201)
In short: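 Cell-free fluorogenic-substrate activity assay on recombinant enzyme, read 1.33 h after dosing by fluorescence and electrophoretic mobility shift; loss of signal vs DMSO baseline. Primary screen in duplicate at 25 uM, hits then run in concentration-response up to 50 uM.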

[18] = target: Tyrosine-protein phosphatase non-receptor type 12 (Homo sapiens) (UniProt Q05209); assay: NVS_ENZ_hPTPN12: NovaScreen (NVS) Enzymatic Assay for human Protein Tyrosine Phosphatase Non-receptor Type 12 (PTPN12) (AID 2283204)
In short: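 Single-concentration duplicates (25 uM) preceded singleton concentration-response up to 50 uM for chemicals passing threshold. Cell-free recombinant PTPN12 activity was read 1.33 h after dosing via fluorescence after mobility-shift separation; loss of signal versus DMSO.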

[19] = target: cAMP-dependent protein kinase catalytic subunit alpha (Homo sapiens) (UniProt P17612); assay: NVS_ENZ_hPKA: NovaScreen (NVS) Enzymatic Assay for human Protein Kinase A (PKA) (AID 2283192)
In short: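 Recombinant human PKA with specific fluorescent substrate, product separated by electrophoretic mobility shift, read 1 h after dosing. Primary screen at 25 uM in duplicate; actives then run in concentration-response up to 50 uM, activity relative to DMSO.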

O=C(O)CCN(C1(C(=O)NO)CCCC1)S(=O)(=O)c1ccc(Oc2ccc(F)cc2)cc1
AC50 [1]: 0.0139 µM (active)
AC50 [2]: 8.47 µM (active)
AC50 [3]: 0.00365 µM (active)
outcome [4]: inactive

O=C(OC[C@H]1O[C@@H](OC(=O)c2cc(O)c(O)c(OC(=O)c3cc(O)c(O)c(O)c3)c2)[C@H](OC(=O)c2cc(O)c(O)c(OC(=O)c3cc(O)c(O)c(O)c3)c2)[C@@H](OC(=O)c2cc(O)c(O)c(OC(=O)c3cc(O)c(O)c(O)c3)c2)[C@@H]1OC(=O)c1cc(O)c(O)c(OC(=O)c2cc(O)c(O)c(O)c2)c1)c1cc(O)c(O)c(OC(=O)c2cc(O)c(O)c(O)c2)c1
AC50 [2]: 0.437 µM (active)

C=CCCCCCCCCC(=O)O
outcome [1]: inactive
outcome [5]: inactive
outcome [6]: inactive

Nc1nc2ncc(CNc3ccc(C(=O)N[C@@H](CCC(=O)O)C(=O)O)cc3)nc2c(=O)[nH]1
AC50 [7]: 37.4 µM (active)
outcome [6]: inactive
outcome [8]: inactive
AC50 [9]: 8.97 µM (active)
AC50 [10]: 30.2 µM (active)
AC50 [11]: 14.9 µM (active)
AC50 [12]: 41.9 µM (active)

CNS(=O)(=O)c1cc(C(=O)N2CCC(CCN3C4CCC3CC(n3c(C)nc5ccccc53)C4)(c3cccc(F)c3)CC2)c(Cl)cc1F (stereo not drawn)
AC50 [1]: 8.32 µM (active)
AC50 [3]: 8.37 µM (active)
outcome [5]: inactive
outcome [13]: inactive

CC(C)c1cccc(C(C)C)c1N1C(=O)c2ccc(O)cc2C1=O
outcome [14]: inactive
outcome [1]: inactive
outcome [15]: inactive
AC50 [16]: 0.533 µM (active)
outcome [17]: inactive
outcome [18]: inactive
outcome [11]: inactive

COc1ccc(-n2nc(C(F)F)cc2-c2ccc(S(C)=O)cc2)cc1 (stereo not drawn)
AC50 [5]: 0.00229 µM (active)
AC50 [6]: 12.9 µM (active)

CC(=O)c1ccc2c(c1)[C@H](NC(=O)c1ccc(F)cc1)[C@@H](O)C(C)(C)O2
outcome [19]: inactive
outcome [6]: inactive

CCN(C(=O)c1cc(C)cc(OC[C@H](C)Nc2ccncc2)c1)C(C)C
outcome [4]: inactive

O=C(O)c1cccc(N(Cc2cccnc2)c2ccc(OC(F)F)c(OC(F)F)c2)c1
AC50 [5]: 0.00437 µM (active)
AC50 [6]: 3.28 µM (active)
